Bioassay records as filed in PubChem BioAssay.
BAZ2B inh: blocks human BAZ2B; Potency, µM (highest dose often 114 µM), for inactives: at the top dose activity change, negative = inhibition, most hits filed as inhibitors; AID 504333; Q9UIF8; AlphaScreen BAZ2B-H3K14Ac peptide displacement; 4.4% of 360,000 active; further: on the % scale 0 is the no-effect control and ±100 the full control effect; nearly all actives have a fitted effect of over 60% in size
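Complex of BAZ2B and biotin-H3K14Ac (50 nM apiece) forms over 30 min at RT, then faces library compounds up to 110 uM for another 30 min; AlphaScreen beads added, 20 min dark incubation, luminescence read.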
HP1b binding inh: inhibitors of HP1-beta chromodomain binding to methylated histone tails; Potency, µM (series often up to 114 µM), for the others: at the highest dose activity change, negative = inhibition, most hits filed as inhibitors; AlphaScreen HP1-beta / biotin-H3K9me3 peptide binding; AID 540317; 0.56% of 390,000 active; P83916; further: nearly all actives have a fitted effect of over 70% in size
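AlphaScreen: HP1-beta (50 nM) preformed 30 min with biotin-H3(1-18)K9me3 peptide (50 nM) in PBS pH 7.4, 0.01% Tween-20. Compound added for 30 min at RT, then streptavidin donor/nickel chelate acceptor beads (10 ug/mL) for 30 min.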
Sfp PPTase inh: Sfp phosphopantetheinyl transferase inhibition | Q9F4F7 | Biochemical Sfp PPTase activity, qHTS | Potency, µM, for the others: largest response in the series, negative = inhibition, actives largely listed as inhibitors | 3.5% of 310,000 active | AID 1490;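 further: the enzyme is Sfp with the accession as filed and its product quenches rhodamine fluorescence; 0% = enzyme reaction without inhibitor and -100% = no enzyme wells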
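After 15 min at room temperature with compound, 15 nM Sfp received 5 uM rhodamine-CoA plus 12.5 uM BHQ-2-ybbR (50 mM Hepes pH 7.6, 10 mM MgCl2). Rate came from the fluorescence difference over 30 min, ex 525/em 598 nm.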
JMJD2A Tudor inh: inhibitors of human JMJD2A Tudor domain; Potency, µM (doses to about 114 µM), inactives show at the top dose activity change, negative = inhibition, usual class: inhibitors; O75164; AlphaScreen JMJD2A-Tudor / H3K4me3 peptide binding; 4.4% of 390,000 active; AID 504339; further: on the % scale 0 is the no-effect control and ±100 the full control effect; nearly all actives have a fitted effect of over 50% in size
G9a block: G9a (human) methyltransferase inhibition. Q96KQ7. Potency, µM (highest dose often 102 µM), inactives show top-dose activity, negative = inhibition, most hits filed as inhibitors. 8.8% of 350,000 active. G9a H3K9 monomethylation, AlphaScreen, 2 h; further: on the % scale 0 is the no-effect control and ±100 the full control effect; nearly all actives have a fitted effect of over 75% in size
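Methyltransferase reactions run at room temperature for 2 h (20 nM enzyme, 500 nM biotin-H3K9 peptide, 20 uM SAM) after a 15 min compound preincubation; product detected by AlphaScreen beads and anti-H3K9me1 antibody.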
Numbers without * were called inactive; ? = inconclusive; . = no result shown; [ ] = remark or other dose. Most compounds without a hit are left out; they make up all but 12% or so of the library. The call rests on the fitted dose curve; in most records, active means well fitted curve in the direction sought with a large enough effect; inconclusive means small, poorly fitted or top-dose-only effect, or another doubt; inactive means no such curve, though single readings can be large; an effect the other way counts as inactive or inconclusive. Potency means the concentration at half of the fitted maximal effect.

SMILES	BAZ2B inh	HP1b binding inh	Sfp PPTase inh	JMJD2A Tudor inh	G9a block
O=C(NCCN1CCCC1)c1ccc(Cl)cc1Cl	3.9%	50.5%	3.0%	-6.9%	-23.2%
O=C(Nc1ccc(Cl)cc1)Nc1ccc(N2CCOCC2)cc1	8.3%	33.0%	8.7%	-6.4%	-49.2%[12.7 µM]
CCOc1ccc(/C=N/NC(=O)c2ccccc2C)cc1CN1CC2CC(C1)c1cccc(=O)n1C2 (configuration not stated)	-29.2%	2.0%	.	-26.2%	0.0%[0.501 µM]
Cc1ccc(CNC(=O)c2sc3nc4n(c(=O)c3c2C)CCCC4)cc1	50.1µM*	20.8%	.	?	?
CCc1ccc(NC(=O)CSc2nc3[nH]ncc3c(=O)[nH]2)cc1	-35.0%	35.1%	10.4%	-2.7%	11.5%
CCC(C)(C)NC(=O)C(c1ccncc1)N(C(=O)c1sc(C)nc1C)c1ccc(F)cc1 (configuration not stated)	-16.1%	28.2%	24.2%	-5.5%	10.9%
CCCc1nc2c(o1)CC(CC(C)SCC)CC2=O (configuration not stated)	-8.4%	18.3%	9.4%	8.9%	-2.2%
CCOc1ccc(-c2cc3nc(C4CCN(C(=O)OC(C)(C)C)CC4)c(C(=O)Nc4cc(OC)ccc4OC)cn3n2)cc1	?	28.4%	.	?	-33.9%[59 µM]
O=C(O)COc1ccc(-c2nc(-c3ccccc3)c(-c3ccccc3)[nH]2)cc1	-36.3%	-15.0%	18.0%	-30.8%	?
CC(=O)N1CCN(c2ccc(NC(=O)c3ccc(OCc4ccccc4)cc3)cc2)CC1	-2.4%	13.5%	-9.1%	?	12.0%[59 µM]
Cc1cccc(NC(=O)c2ccc(NCC3CCCO3)c([N+](=O)[O-])c2)n1 (configuration not stated)	?	-4.2%	14.3%	-9.5%	-1.7%
CCOc1ccc(-c2nnn(CC(=O)NCCc3c[nH]c4ccccc34)n2)cc1	6.0%	31.0%	-1.8%	14.7%	21.8%[59 µM]
CC(=O)N(Cc1cc(=O)[nH]c2ccccc12)c1ccccc1C	-0.5%	-2.6%	-15.9%	?	25.1µM*
Cc1ccc(OCC(COCc2ccccc2)NC(C)C)cc1 (configuration not stated)	.	?	.	1.41µM*	.
Cc1ccc(N2C(=O)NC(NS(=O)(=O)c3ccc(C)cc3)(C(F)(F)F)C2=O)cc1 (configuration not stated)	-4.0%	1.2%	20.2%	-6.7%	15.5%
CC[n+]1ccc(/C=C/c2c[nH]c3ccccc23)cc1	-8.1%	35.8%	-15.6%	?	.
CC(=O)Nc1cccc(NC(=O)C2C3C=CC(C3)C2C(=O)O)c1 (configuration not stated)	-7.0%	42.7%	-50.5%	-1.8%	8.3%
COc1cccc(/C=N/n2c(N)c(S(=O)(=O)c3cccs3)c3nc4ccccc4nc32)c1	-3.7%	38.2%	3.4%	10.5%	8.6%[0.0925 µM]
O=C(CNS(=O)(=O)c1ccc(Br)s1)N1CCN(c2ccc(F)cc2)CC1	-34.7%	-11.4%	2.9%	-20.1%	5.7%[59 µM]
CCOC(=O)C1=C(CN2c3ccccc3CC2C)NC(=O)NC1c1ccccc1 (configuration not stated)	50.1µM*	?	-6.5%	?	?
CC(OC(=O)c1ccc([N+](=O)[O-])o1)C(=O)Nc1nc(-c2ccc(F)c(F)c2)cs1 (configuration not stated)	?	-19.3%	.	?	28.2µM*
COc1ccc(CCNC(=O)c2ccc(CS(=O)(=O)Cc3cccc(C)c3)o2)cc1OC	?	43.4%	10.9%	?	24.0%
O=C1N/C(=N/O)S/C1=C\c1ccccc1-n1cccn1	-17.8%	2.2%	-3.1%	-10.3%	-24.0%
CN1CCN(CCCOc2ccc(-c3ccccc3)cc2)CC1	-35.7%	28.4%	-8.6%	?	.
CCOc1ccc(C(=O)Nc2ncn[nH]2)cc1	50.1µM*	32.2%	1.1%	-17.7%	-6.7%
SMILES	BAZ2B inh	HP1b binding inh	Sfp PPTase inh	JMJD2A Tudor inh	G9a block
COc1ccnc(CS(=O)c2nc3cc(C(O)(F)F)ccc3[nH]2)c1OC (configuration not stated)	-0.6%	21.5%	-6.2%	79.4µM*	20µM*
C=CCOC(=O)C1=C(C)Nc2nc3ccccc3n2C1c1ccncc1 (configuration not stated)	9.1%	28.9%	0.3%	-8.3%	-34.4%
Cc1ccc(C)c(S(=O)(=O)N2CCN(CC(=O)NC(=O)NCc3ccco3)CC2)c1	-24.9%	?	6.9%	50.1µM*	-32.7%
Cc1oc(C(C)(C)C)cc1C(=O)Nc1ccc(N2CCOCC2)cc1	-25.2%	-10.0%	0.1%	-17.3%	44.7µM*
CCn1c(/C=C/Nc2ccccc2)[n+](CC)c2ccc(Cl)cc21	2.7%	6.6%	3.8%	-23.0%	44.7µM*
Cc1ccc(CNC(=O)C2CCN(S(=O)(=O)N3CCCC3)CC2)cc1	-13.4%	32.5%	15.2%	4.2%	-3.7%
O=C(Nc1ccc2oc(-c3cccnc3)nc2c1)c1ccco1	-32.1%	34.9%	9.2%	-13.2%	50.1µM*
CC1(C)CC(=O)C(N=Nc2ccc(Cl)cc2)=C(O)C1	1.7%	23.0%	-6.1%	-5.2%	5.8%
COc1ccc(/C=C/C(=O)NCCN2CCOCC2)cc1OC	-30.5%	22.3%	12.5%	?	?
Cc1nc2cc(Cl)ccc2n1-c1ccccc1	?	18.7%	2.5%	-12.1%	3.9%[59 µM]
CC(C)n1cnc2cc(NCc3nc4ccccc4n3C)ccc21	?	9.8%	-3.0%	?	44.7µM*
COC(=O)c1cc(-c2ccc(C)cc2)n[nH]1	-5.0%	32.7%	-7.0%	-11.7%	.
CNC(=O)C1CCC(Cn2c(=O)c3sccc3n(CC(=O)N3CCCCC3C)c2=O)CC1 (configuration not stated)	1.7%	100.6%	.	1.0%	22.4%[59 µM]
CN(CCCCOc1ccc(F)cc1)Cc1ccccc1	79.4µM*	?	-24.0%	22.4µM*	.
CC[C@@]12C(=O)N(c3cccc(Cl)c3)C(=O)N1[C@H](c1ccc(Br)cc1)[C@@H]1C(=O)N(C(C)(C)C)C(=O)[C@@H]12	11.0%	9.0%	.	79.4µM*	-9.8%[2.33 µM]
CC1CCCN(c2ccc3nc4ccccc4c(=O)n3n2)C1 (configuration not stated)	5.8%	33.0%	11.1%	79.4µM*	50.1µM*
NS(=O)(=O)c1ccc(N=Nc2c(O)ccc3ccccc23)cc1	?	-11.7%	13.4%	-28.5%	35.5µM*
C/C(=N\Nc1ccc(C(=O)O)cc1)c1ccc2c(c1)Nc1ccccc1S2	50.1µM*	?	-20.6%	?	11.2µM*
O=C(NCc1ccco1)C1CCN(Cc2ccc(F)cc2)CC1	50.1µM*	?	1.1%	50.1µM*	31.6µM*
CC(C)(/C=N/O)/[N+]([O-])=C/c1ccccc1C(F)(F)F	?	21.3%	4.3%	?	?
O=C(CSc1nnnn1C1CC1)N1CCN(c2ccc(O)cc2)CC1	-4.6%	?	.	?	?
CC(C)c1ccc(C(=O)Nc2ccc(N3CCOCC3)cc2)cc1	-10.4%	22.9%	11.7%	-12.6%	50.1µM*
COc1cc(/C=N/n2c(-c3cc(C)[nH]n3)n[nH]c2=S)cc(OC)c1OC	-32.4%	-21.9%	31.6µM*	1.41µM*	2.51µM*
CCOc1ccc(C(=O)N/N=C/c2cc(Cl)ccc2[N+](=O)[O-])cc1	56.2µM*	-10.7%	-11.4%	?	-45.1%[59 µM]
Clc1ccc(C2=NN(c3ccccc3)C(c3ccco3)C2)cc1 (configuration not stated)	13.8%	379.4%	28.2µM*	248.3%	.
